The record followed here is PubChem BioAssay (NCI).

About 83,000 compounds went through this panel and 20% of them were active in at least one assay; those are over-represented in the sample as a whole.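 Compound tested at a single concentration for 48 hours in 96-well plates; a percent growth value below 10 was scored as active.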 The source made the active and inactive calls.

This experiment relates to MDA-MB-468 breast. The experiment can be described thus: NCI-60 one-dose screen, 48 h (100 = growth as untreated, 0 = no growth, -100 = all killed). The following applies: 10 µM unless noted.
`O=C(Nc1cc(-c2cccnc2)nc(NCCCN2CCOCC2)n1)c1cc(Br)cc(C(F)(F)F)c1`: the growth is 52.8% (inactive).

Regarding `CC(O)CN1CCCCC1` (stereo not drawn), the growth is 104% (inactive).

As to `Cc1cc(C(O)(c2ccc(Nc3ccccc3)cc2)c2ccc(Nc3ccc(S(=O)(=O)O)cc3)cc2)ccc1N` (stereo not drawn), the growth is -71.3% (active).

`COc1ccc(-c2ccc(-c3ccc(C(=N)N)s3)s2)cc1Cl`: the growth was -12.5% (active).

In the case of `COc1cc(C2CC(c3ccc(Nc4ccnc5cc(Cl)ccc45)cc3)=NN2C=O)cc(OC)c1OC` (stereo not drawn), the growth was -7.9% (active).

For the compound `O=S(=O)(NCCNc1nccc(-c2c(-c3ccc(F)c(O)c3)nc3occn23)n1)c1ccc(Cl)cc1`, the growth is 95.6% (inactive).

With `CC(CN(C)C)Oc1ccc(OC(C)CN(C)C)c2c1C(=O)c1ccccc1C2=O` (stereo not drawn), the growth is 33.2% (inactive).

In the case of `O=C(/C(=C/c1ccccc1)CN1CCCCC1)c1ccccc1`, the growth was -72.8% (active).

As to `CSc1nnc(-c2cnn3c2NC(c2ccccc2)C3)n1-c1ccc(C(F)(F)F)cc1` (stereo not drawn), the growth was 71.1% (inactive).

In the case of `COc1cc(C2C=C(c3ccc(Cl)cc3)N=C3SC(C)=CN32)cc(OC)c1OC` (stereo not drawn), the growth was 80.2% (inactive).

For `O=C1Nc2ccccc2/C1=C\c1nc(C2CCN(S(=O)(=O)c3ccc(F)cc3)CC2)n2ccccc12`, the growth is 70.6% (inactive).

In the case of `COc1ccc(CC(C)=C(c2ccc(OCCN(C)C)cc2)c2ccc(OCCN(C)C)cc2)cc1`, the growth was 68.3% (inactive).

Take `Cc1c(C)c2c(c(C)c1OC(=O)CCC(=O)[O-])CCC(C)(CCCCCCCCCCC[P+](c1ccccc1)(c1ccccc1)c1ccccc1)O2` (stereo not drawn): the growth was -70.4% (active).
